Data: the supplement of paper PMC10849652
About 7,900 targets were measured; listed, in parts, are those with a hit and a random draw of the rest. About 0.6% of all pairs of compound and target were hits. A number with no mark means an inactive call.

Assays:
Assay in all cases: log2 fold change, soluble protein after heating vs DMSO (PISA); higher = thermal stabilisation; K562 cells, 10 uM, 30 min; active = over 0.2 and 3.5 SD of the protein, either way, in both replicates (recomputed)
[1] = compound: CC1=C(C=C(C=C1)NC(=O)C2=CC(=CC=C2)N(C)C)NC(=O)C3=CC=C(C=C3)O
How it was run: (§1)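 For each measurement, 10 μM compound was applied for 30 min to K562 cells at 2×10^6 cells/mL. Aliquots were heated for 3 min across 48°C-58°C, pooled, and extracted in PBS with 0.5% NP-40 at 4°C; the supernatant after 21,000xg for 90 min was soluble protein. This was quantified by TMTpro 16plex LC-MS/MS with channel sums equalised, and thermal stability was reported relative to control samples from duplicates, on a log2 fold-change scale.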

[2] = compound: CC1=CC=C(C=C1)SC2=C3C=C(SC3=CN=C2)C(=O)N
How it was run: as §1

[3] = compound: CC1=NC(=CC=C1)C2=C(N=C(N2)C(C)(C)C)C3=CC4=NC=CN=C4C=C3
How it was run: as §1

[4] = compound: CCCS(=O)(=O)Nc1ccc(F)c(C(=O)c2c[nH]c3ncc(Cl)cc23)c1F
How it was run: as §1

[5] = compound: CCN(CC)Cc1ccc2cc(COC(=O)Nc3ccc(C(=O)NO)cc3)ccc2c1 [givinostat]
How it was run: as §1

[6] = compound: CC1=C(C=C(C=C1)NC(=O)C2=CC(=CC=C2)C(C)(C)C#N)NC3=CC4=C(C=C3)N=CN(C4=O)C
How it was run: as §1

[7] = compound: CCCCN(Cc1ccc(C(=O)NO)cc1)C(=O)Nc1ccccc1 [Nexturastat A]
How it was run: as §1

[8] = compound: CCCc1cc(C)[nH]c(=O)c1CNC(=O)c1cc(-c2ccnc(N3CCN(C)CC3)c2)cc2c1cnn2C(C)C
How it was run: as §1

[9] = compound: CCN(CCCOc1ccc2c(Nc3cc(CC(=O)Nc4cccc(F)c4)[nH]n3)ncnc2c1)CCOP(=O)(O)O [barasertib]
How it was run: as §1

[10] = compound: CCCS(=O)(=O)Nc1ccc(F)c(C(=O)c2c[nH]c3ncc(-c4ccc(Cl)cc4)cc23)c1F [vemurafenib]
How it was run: as §1

Target: KIZ (UniProt Q2M2Z5)
- log2 fold change [1]: 0.057
- log2 fold change [2]: 0.003
- log2 fold change [3]: -0.068
- log2 fold change [4]: -0.181

Target: MAPK11 (UniProt Q15759)
UniProt Q15759, sequence (Q15759 whole entry, looked up): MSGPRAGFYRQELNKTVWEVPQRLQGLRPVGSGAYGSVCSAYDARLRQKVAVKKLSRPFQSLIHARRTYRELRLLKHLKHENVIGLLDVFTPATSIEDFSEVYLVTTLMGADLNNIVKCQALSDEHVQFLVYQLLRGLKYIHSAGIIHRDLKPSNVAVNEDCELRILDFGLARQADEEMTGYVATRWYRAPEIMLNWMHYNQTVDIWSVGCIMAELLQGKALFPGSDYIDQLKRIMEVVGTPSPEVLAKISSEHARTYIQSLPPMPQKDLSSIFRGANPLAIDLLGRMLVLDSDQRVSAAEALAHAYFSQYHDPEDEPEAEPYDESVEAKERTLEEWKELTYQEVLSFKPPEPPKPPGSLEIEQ
- log2 fold change [1]: 0.094
- log2 fold change [3]: 0.045
- log2 fold change [5]: 0.131

Target: ILF3 (UniProt Q12906)
- log2 fold change [6]: 0.106
- log2 fold change [3]: -0.177
- log2 fold change [7]: 0.347
- log2 fold change [8]: -0.232
- log2 fold change [9]: -0.241

Target: MFSD12 isoform 3 (UniProt Q6NUT3)
- log2 fold change [6]: 0.115
- log2 fold change [5]: -0.022

Target: LSR isoform 3 (UniProt Q86X29)
- log2 fold change [6]: -0.232
- log2 fold change [2]: 0.04
- log2 fold change [4]: 0.158
- log2 fold change [8]: -0.081

Target: MELK (UniProt Q14680)
UniProt Q14680, sequence (Q14680 whole entry, looked up): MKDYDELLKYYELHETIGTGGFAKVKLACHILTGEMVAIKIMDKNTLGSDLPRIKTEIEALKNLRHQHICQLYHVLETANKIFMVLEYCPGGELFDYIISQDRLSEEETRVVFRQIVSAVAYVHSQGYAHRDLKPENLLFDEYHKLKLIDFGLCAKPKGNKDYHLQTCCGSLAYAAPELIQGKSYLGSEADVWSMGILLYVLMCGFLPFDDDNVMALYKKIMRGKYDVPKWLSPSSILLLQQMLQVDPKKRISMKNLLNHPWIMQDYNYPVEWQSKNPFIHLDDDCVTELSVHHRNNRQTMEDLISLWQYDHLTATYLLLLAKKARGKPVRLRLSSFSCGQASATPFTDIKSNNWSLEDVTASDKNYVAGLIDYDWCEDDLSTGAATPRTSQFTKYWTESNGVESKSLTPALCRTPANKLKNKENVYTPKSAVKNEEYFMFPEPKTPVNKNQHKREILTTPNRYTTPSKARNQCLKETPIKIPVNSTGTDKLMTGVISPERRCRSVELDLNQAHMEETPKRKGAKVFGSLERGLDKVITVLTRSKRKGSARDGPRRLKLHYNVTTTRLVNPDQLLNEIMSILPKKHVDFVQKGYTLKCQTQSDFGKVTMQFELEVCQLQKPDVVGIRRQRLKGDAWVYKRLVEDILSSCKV
- log2 fold change [6]: -0.026
- log2 fold change [2]: 0.111
- log2 fold change [3]: -0.015
- log2 fold change [7]: 0.134
- log2 fold change [4]: 0.02
- log2 fold change [5]: -0.023
- log2 fold change [9]: 0.048

Target: MAGEA8 (UniProt P43361)
- log2 fold change [1]: 0.009
- log2 fold change [2]: 0.02
- log2 fold change [3]: 0.072
- log2 fold change [10]: 0.031
- log2 fold change [4]: 0.197
- log2 fold change [5]: 0.034
- log2 fold change [9]: -0.123

Target: MARCHF3 (UniProt Q86UD3)
UniProt Q86UD3, sequence (Q86UD3 whole entry, looked up): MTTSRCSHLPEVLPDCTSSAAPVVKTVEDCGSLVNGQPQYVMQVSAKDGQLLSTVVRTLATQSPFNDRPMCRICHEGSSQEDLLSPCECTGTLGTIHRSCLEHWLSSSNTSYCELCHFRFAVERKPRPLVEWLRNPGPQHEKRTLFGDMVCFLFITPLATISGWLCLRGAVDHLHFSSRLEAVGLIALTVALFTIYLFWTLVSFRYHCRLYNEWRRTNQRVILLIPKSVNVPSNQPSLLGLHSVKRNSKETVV
- log2 fold change [6]: 0.001
- log2 fold change [2]: -0.008
- log2 fold change [7]: 0.081
- log2 fold change [4]: -0.01
- log2 fold change [9]: 0.025

Target: ITPRID2 (UniProt P28290)
- log2 fold change [1]: -0.003
- log2 fold change [2]: -0.103
- log2 fold change [3]: -0.065
- log2 fold change [7]: -0.188
- log2 fold change [10]: -0.125
- log2 fold change [4]: -0.097
- log2 fold change [5]: 0.213

Target: MAGED1 isoform 2 (UniProt Q9Y5V3)
UniProt Q9Y5V3, sequence (Q9Y5V3 whole entry, looked up): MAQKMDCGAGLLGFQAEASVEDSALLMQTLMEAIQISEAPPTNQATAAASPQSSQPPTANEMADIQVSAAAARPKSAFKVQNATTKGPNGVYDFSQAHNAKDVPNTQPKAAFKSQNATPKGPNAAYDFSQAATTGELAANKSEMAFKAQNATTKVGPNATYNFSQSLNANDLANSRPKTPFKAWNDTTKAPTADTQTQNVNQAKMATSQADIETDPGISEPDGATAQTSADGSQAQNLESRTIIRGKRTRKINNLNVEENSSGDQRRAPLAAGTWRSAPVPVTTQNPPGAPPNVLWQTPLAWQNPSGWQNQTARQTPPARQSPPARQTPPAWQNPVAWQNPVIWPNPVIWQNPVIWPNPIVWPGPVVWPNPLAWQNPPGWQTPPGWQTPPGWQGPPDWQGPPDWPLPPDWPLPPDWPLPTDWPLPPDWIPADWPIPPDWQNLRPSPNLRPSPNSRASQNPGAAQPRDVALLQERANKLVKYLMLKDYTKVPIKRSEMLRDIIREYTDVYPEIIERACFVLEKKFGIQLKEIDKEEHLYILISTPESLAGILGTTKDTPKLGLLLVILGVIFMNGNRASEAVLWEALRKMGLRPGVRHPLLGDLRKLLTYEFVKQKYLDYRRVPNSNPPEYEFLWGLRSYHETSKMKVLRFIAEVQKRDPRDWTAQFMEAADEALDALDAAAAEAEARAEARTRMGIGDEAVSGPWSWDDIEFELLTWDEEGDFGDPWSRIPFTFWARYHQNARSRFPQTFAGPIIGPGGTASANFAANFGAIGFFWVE
- log2 fold change [6]: 0.003
- log2 fold change [2]: 0.1
- log2 fold change [7]: 0.608 (active)
- log2 fold change [10]: -0.236
- log2 fold change [4]: 0.198
- log2 fold change [5]: 0.006

Target: LIN52 (UniProt Q52LA3)
- log2 fold change [8]: 0.123

Target: MAPRE3 isoform 2 (UniProt Q9UPY8)
UniProt Q9UPY8, sequence (Q9UPY8 whole entry, looked up): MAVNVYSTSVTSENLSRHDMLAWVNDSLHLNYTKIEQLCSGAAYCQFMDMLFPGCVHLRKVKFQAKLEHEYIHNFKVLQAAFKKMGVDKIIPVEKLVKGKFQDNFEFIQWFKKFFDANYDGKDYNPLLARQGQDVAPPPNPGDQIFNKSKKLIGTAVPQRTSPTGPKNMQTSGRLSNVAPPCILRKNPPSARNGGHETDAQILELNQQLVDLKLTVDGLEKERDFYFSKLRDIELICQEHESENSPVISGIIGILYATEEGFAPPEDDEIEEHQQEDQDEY
- log2 fold change [2]: -0.075
- log2 fold change [3]: -0.065
- log2 fold change [4]: 0.029

Target: KCNK5 (UniProt O95279)
- log2 fold change [6]: -0.114
- log2 fold change [2]: 0.195
- log2 fold change [3]: 0.084
- log2 fold change [7]: 0.106
- log2 fold change [4]: 0.1
- log2 fold change [8]: 0.157
- log2 fold change [5]: -0.319
- log2 fold change [9]: 0.097

Target: MFSD8 (UniProt Q8NHS3)
- log2 fold change [1]: -0.026
- log2 fold change [2]: 0.113
- log2 fold change [3]: 0.011
- log2 fold change [7]: -0.004
- log2 fold change [10]: 0.045
- log2 fold change [4]: 0.151
- log2 fold change [8]: -0.046
- log2 fold change [5]: 0.034
- log2 fold change [9]: -0.062

Target: MBLAC1 (UniProt A4D2B0)
UniProt A4D2B0, sequence (A4D2B0 whole entry, looked up): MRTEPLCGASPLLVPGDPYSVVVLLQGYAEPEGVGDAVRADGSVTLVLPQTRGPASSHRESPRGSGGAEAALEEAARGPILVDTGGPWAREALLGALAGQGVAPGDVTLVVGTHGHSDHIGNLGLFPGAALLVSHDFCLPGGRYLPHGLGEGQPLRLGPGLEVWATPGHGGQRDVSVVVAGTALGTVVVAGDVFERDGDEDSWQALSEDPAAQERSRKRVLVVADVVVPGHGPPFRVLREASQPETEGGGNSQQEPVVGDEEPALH
- log2 fold change [1]: 0.079
- log2 fold change [2]: -0.093
- log2 fold change [3]: -0.098
- log2 fold change [10]: 0.029
- log2 fold change [4]: -0.008
- log2 fold change [8]: 0.059
- log2 fold change [5]: -0.04
- log2 fold change [9]: -0.016

Target: KIF21A (UniProt H0YI78)
- log2 fold change [1]: -0.001
- log2 fold change [5]: 0.447

Target: MAP4K2 (UniProt Q12851)
- log2 fold change [6]: -0.034
- log2 fold change [2]: 0.079
- log2 fold change [3]: 0.094
- log2 fold change [4]: 0.043
- log2 fold change [9]: 0.218

Target: LAPTM4B (UniProt Q86VI4)
- log2 fold change [6]: 0
- log2 fold change [8]: -0.228
- log2 fold change [5]: 0.128
- log2 fold change [9]: 0.002

Target: LAMP2 isoform 2 (UniProt P13473)
UniProt P13473, sequence (P13473 whole entry, looked up): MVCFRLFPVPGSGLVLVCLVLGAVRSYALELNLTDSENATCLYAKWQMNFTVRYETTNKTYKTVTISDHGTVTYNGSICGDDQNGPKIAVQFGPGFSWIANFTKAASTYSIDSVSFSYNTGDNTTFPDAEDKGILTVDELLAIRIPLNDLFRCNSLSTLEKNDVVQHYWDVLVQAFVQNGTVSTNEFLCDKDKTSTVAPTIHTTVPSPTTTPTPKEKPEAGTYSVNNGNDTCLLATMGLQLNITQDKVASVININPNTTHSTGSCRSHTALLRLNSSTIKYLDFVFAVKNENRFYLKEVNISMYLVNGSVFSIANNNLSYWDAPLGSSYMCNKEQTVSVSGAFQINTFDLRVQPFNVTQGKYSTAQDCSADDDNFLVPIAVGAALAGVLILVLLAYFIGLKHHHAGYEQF
- log2 fold change [2]: -0.07
- log2 fold change [3]: 0.003
- log2 fold change [7]: -0.015
- log2 fold change [10]: -0.082
- log2 fold change [4]: -0.093
- log2 fold change [8]: -0.071
- log2 fold change [5]: -0.158
- log2 fold change [9]: 0

Target: LSR (UniProt M0QZL9)
- log2 fold change [6]: -0.324
- log2 fold change [7]: -0.157
- log2 fold change [10]: 0.024

Target: MCOLN3 (UniProt Q8TDD5)
UniProt Q8TDD5, sequence (Q8TDD5 whole entry, looked up): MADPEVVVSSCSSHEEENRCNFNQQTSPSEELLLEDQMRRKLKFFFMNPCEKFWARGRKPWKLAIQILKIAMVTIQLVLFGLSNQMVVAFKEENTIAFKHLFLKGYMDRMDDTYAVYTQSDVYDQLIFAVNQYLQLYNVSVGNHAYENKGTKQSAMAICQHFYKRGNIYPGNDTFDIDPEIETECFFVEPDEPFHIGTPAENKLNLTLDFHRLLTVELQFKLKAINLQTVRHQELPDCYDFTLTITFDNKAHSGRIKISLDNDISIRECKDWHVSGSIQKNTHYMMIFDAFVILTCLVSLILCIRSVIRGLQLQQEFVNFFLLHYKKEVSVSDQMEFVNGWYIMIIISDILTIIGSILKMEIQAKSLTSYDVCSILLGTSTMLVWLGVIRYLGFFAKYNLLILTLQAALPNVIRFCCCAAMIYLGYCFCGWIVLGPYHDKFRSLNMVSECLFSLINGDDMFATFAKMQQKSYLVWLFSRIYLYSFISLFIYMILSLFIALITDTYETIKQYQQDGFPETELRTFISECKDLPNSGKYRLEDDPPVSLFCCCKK
- log2 fold change [1]: 0.013
- log2 fold change [2]: 0.15
- log2 fold change [4]: 0.014
- log2 fold change [8]: -0.481
- log2 fold change [5]: 0.221
- log2 fold change [9]: -0.171

Target: LRRFIP1 isoform 4 (UniProt Q32MZ4)
UniProt Q32MZ4, sequence (Q32MZ4 whole entry, looked up): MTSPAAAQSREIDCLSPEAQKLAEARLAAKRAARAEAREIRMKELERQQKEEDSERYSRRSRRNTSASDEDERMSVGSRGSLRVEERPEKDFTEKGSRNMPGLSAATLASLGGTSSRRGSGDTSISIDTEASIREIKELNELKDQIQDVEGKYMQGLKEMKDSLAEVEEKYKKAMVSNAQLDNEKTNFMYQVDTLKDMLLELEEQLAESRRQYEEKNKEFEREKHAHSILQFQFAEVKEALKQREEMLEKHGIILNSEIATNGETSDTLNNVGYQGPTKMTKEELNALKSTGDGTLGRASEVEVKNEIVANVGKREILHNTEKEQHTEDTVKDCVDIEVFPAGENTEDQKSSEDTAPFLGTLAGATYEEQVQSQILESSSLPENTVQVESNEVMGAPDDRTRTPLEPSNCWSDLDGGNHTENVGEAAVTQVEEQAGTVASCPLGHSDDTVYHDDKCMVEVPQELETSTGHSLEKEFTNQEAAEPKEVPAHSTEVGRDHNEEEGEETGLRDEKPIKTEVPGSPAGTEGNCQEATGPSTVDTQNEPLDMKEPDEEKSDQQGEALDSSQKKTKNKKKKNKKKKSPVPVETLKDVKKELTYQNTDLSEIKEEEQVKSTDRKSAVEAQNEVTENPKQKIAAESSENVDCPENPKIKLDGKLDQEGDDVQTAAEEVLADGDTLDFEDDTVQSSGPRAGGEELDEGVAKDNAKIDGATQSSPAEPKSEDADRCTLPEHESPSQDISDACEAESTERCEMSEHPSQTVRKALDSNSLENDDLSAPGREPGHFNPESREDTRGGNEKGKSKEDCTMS
- log2 fold change [3]: 0.186
- log2 fold change [7]: -0.077
- log2 fold change [5]: 0.011

Target: IGFBP6 (UniProt P24592)
UniProt P24592, sequence (P24592 whole entry, looked up): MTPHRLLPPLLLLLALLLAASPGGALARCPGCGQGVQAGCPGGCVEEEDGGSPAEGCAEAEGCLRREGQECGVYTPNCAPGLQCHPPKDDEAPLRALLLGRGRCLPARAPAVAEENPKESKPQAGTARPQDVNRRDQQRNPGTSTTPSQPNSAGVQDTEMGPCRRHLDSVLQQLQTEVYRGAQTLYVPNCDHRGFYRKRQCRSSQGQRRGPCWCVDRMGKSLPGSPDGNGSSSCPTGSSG
- log2 fold change [1]: 0.03
- log2 fold change [10]: 0.189

Target: LDLRAP1 (UniProt Q5SW96)
UniProt Q5SW96, sequence (Q5SW96 whole entry, looked up): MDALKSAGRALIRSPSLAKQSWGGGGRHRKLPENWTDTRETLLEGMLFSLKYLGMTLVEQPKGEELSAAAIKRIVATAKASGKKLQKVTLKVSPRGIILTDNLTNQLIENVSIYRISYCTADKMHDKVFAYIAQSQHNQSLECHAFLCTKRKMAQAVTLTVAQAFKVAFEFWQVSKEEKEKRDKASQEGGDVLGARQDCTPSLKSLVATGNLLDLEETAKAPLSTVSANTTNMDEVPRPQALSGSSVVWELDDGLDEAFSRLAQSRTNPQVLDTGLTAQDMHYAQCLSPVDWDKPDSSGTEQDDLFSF
- log2 fold change [1]: -0.028
- log2 fold change [3]: -0.102
- log2 fold change [5]: 0.284
- log2 fold change [9]: 0.146

Target: LGALS8 isoform 2 (UniProt O00214)
- log2 fold change [6]: 0.01
- log2 fold change [3]: -0.228
- log2 fold change [7]: 0.288
- log2 fold change [10]: -0.013
- log2 fold change [8]: -0.062
- log2 fold change [5]: 0.072
- log2 fold change [9]: 0.13
